Out of some 5,500 compounds screened, about 2,000 (36%) were called active. Not shown: some 18% with an inconclusive outcome. Rule as the data show it: active = normalized growth mostly below about 0.91 (no sharp cut-off); inconclusive = no clear call, values can overlap the other calls; inactive = mostly above about 0.92. This is one part of the list.
Assay: chemical genetic growth profiling, strain panel (AID 1159580);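 also: tested at 20 µM; growth read once vehicle control cultures reached saturation at 30 °C; 1 = growth at the plate median or of vehicle wells; lower values mean less growth of the strain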
Details: growth OD

Measured: normalized growth

CN1CC(CO)=C[C@@H]2c3cccc4[nH]cc(c34)C[C@H]21
inactive: S. cerevisiae deletion strains, locus YAL013W, strain DEP1, stronger effect = lower value 0.994 | S. cerevisiae deletion strains, locus YBR021W, strain FUR4, stronger effect = lower value 1.02 | S. cerevisiae deletion strains, locus YBR229C, strain ROT2, stronger effect = lower value 0.967 | S. cerevisiae deletion strains, locus YCL029C, strain bik1, stronger effect = lower value 1.01 | S. cerevisiae deletion strains, locus YDL035C, strain GPR1, stronger effect = lower value 0.99 | S. cerevisiae deletion strains, locus YDL074C, strain BRE1, stronger effect = lower value 0.957 | S. cerevisiae deletion strains, locus YDL101C, strain DUN1, stronger effect = lower value 0.97 | S. cerevisiae deletion strains, locus YDL134C, strain PPH21, stronger effect = lower value 0.998 | S. cerevisiae deletion strains, locus YDL185W, strain tfp1, stronger effect = lower value 0.982 | S. cerevisiae deletion strains, locus YDL192W, strain arf1, stronger effect = lower value 1.01 | S. cerevisiae deletion strains, locus YDR101C, strain arx1, stronger effect = lower value 1.01 | S. cerevisiae deletion strains, locus YDR150W, strain NUM1, stronger effect = lower value 0.991 | S. cerevisiae deletion strains, locus YDR162C, strain NBP2, stronger effect = lower value 0.964 | S. cerevisiae deletion strains, locus YDR318W, strain mcm21, stronger effect = lower value 1.02 | S. cerevisiae deletion strains, locus YDR388W, stronger effect = lower value 1.01 | S. cerevisiae deletion strains, locus YDR502C, strain sam2, stronger effect = lower value 0.993 | S. cerevisiae deletion strains, locus YEL061C, strain CIN8, stronger effect = lower value 0.995 | S. cerevisiae deletion strains, locus YER110C, stronger effect = lower value 1.01 | S. cerevisiae deletion strains, locus YER155C, strain BEM2, stronger effect = lower value 1.01 | S. cerevisiae deletion strains, locus YER167W, strain BCK2, stronger effect = lower value 1.01 | S. cerevisiae deletion strains, locus YGL078C, strain dbp3, stronger effect = lower value 0.997 | S. cerevisiae deletion strains, locus YGL086W, strain mad1, stronger effect = lower value 1.01 | S. cerevisiae deletion strains, locus YGL248W, strain PDE1, stronger effect = lower value 0.988 | S. cerevisiae deletion strains, locus YGR078C, strain PAC10, stronger effect = lower value 0.977 | S. cerevisiae deletion strains, locus YGR135W, strain pre9, stronger effect = lower value 0.985 | S. cerevisiae deletion strains, locus YGR229C, strain SMI1, stronger effect = lower value 0.992 | S. cerevisiae deletion strains, locus YGR252W, strain gcn5, stronger effect = lower value 1.05 | S. cerevisiae deletion strains, locus YHR030C, strain SLT2, stronger effect = lower value 1.01 | S. cerevisiae deletion strains, locus YHR079C, strain IRE1 (second series), stronger effect = lower value 1.01 | S. cerevisiae deletion strains, locus YHR094C, strain hxt1, stronger effect = lower value 1.01 | S. cerevisiae deletion strains, locus YHR129C, strain ARP1, stronger effect = lower value 1.01 | S. cerevisiae deletion strains, locus YHR200W, strain rpn10, stronger effect = lower value 1.01 | S. cerevisiae deletion strains, locus YIL066C, strain RNR3, stronger effect = lower value 0.983 | S. cerevisiae deletion strains, locus YIL073C, strain SPO22, stronger effect = lower value 1.05 | S. cerevisiae deletion strains, locus YIL125W, strain kgd1, stronger effect = lower value 0.996 | S. cerevisiae deletion strains, locus YIR030C, strain dcg1, stronger effect = lower value 1 | S. cerevisiae deletion strains, locus YJL095W, strain BCK1, stronger effect = lower value 0.995 | S. cerevisiae deletion strains, locus YJL134W, strain LCB3, stronger effect = lower value 0.989 | S. cerevisiae deletion strains, locus YJL168C, strain set2, stronger effect = lower value 0.998 | S. cerevisiae deletion strains, locus YJL187C, strain SWE1 (second series), stronger effect = lower value 0.975 | S. cerevisiae deletion strains, locus YJR043C, strain POL32, stronger effect = lower value 1.03 | S. cerevisiae deletion strains, locus YJR075W, strain HOC1, stronger effect = lower value 0.945 | S. cerevisiae deletion strains, locus YKL009W, strain mrt4, stronger effect = lower value 1.01 | S. cerevisiae deletion strains, locus YKL068W, stronger effect = lower value 0.999 | S. cerevisiae deletion strains, locus YKL085W, strain MDH1 (second series), stronger effect = lower value 1.02 | S. cerevisiae deletion strains, locus YKL085W, strain MDH1, stronger effect = lower value 1.02 | S. cerevisiae deletion strains, locus YKL190W, strain CNB1, stronger effect = lower value 0.994 | S. cerevisiae deletion strains, locus YKR001C, strain vps1, stronger effect = lower value 1.02 | S. cerevisiae deletion strains, locus YLR039C, strain RIC1, stronger effect = lower value 0.954 | S. cerevisiae deletion strains, locus YLR058C, strain SHM2, stronger effect = lower value 0.982 | S. cerevisiae deletion strains, locus YLR102C, strain apc9, stronger effect = lower value 1 | S. cerevisiae deletion strains, locus YLR262C, strain YPT6, stronger effect = lower value 0.957 | S. cerevisiae deletion strains, locus YLR268W, strain sec22, stronger effect = lower value 0.975 | S. cerevisiae deletion strains, locus YLR330W, strain CHS5, stronger effect = lower value 1 | S. cerevisiae deletion strains, locus YLR342W, strain FKS1 (second series), stronger effect = lower value 1.03 | S. cerevisiae deletion strains, locus YLR371W, strain rom2, stronger effect = lower value 1.01 | S. cerevisiae deletion strains, locus YLR418C, strain cdc73, stronger effect = lower value 0.966 | S. cerevisiae deletion strains, locus YML016C, strain PPZ1, stronger effect = lower value 1 | S. cerevisiae deletion strains, locus YML032C, strain rad52, stronger effect = lower value 1.01 | S. cerevisiae deletion strains, locus YML124C, strain tub3, stronger effect = lower value 1.01 | S. cerevisiae deletion strains, locus YMR078C, strain ctf18, stronger effect = lower value 1.01 | S. cerevisiae deletion strains, locus YMR223W, strain ubp8, stronger effect = lower value 1.02 | S. cerevisiae deletion strains, locus YMR263W, strain SAP30, stronger effect = lower value 0.955 | S. cerevisiae deletion strains, locus YMR307W, strain GAS1, stronger effect = lower value 1.06 | S. cerevisiae deletion strains, locus YNL067W, strain RPL9B, stronger effect = lower value 0.987 | S. cerevisiae deletion strains, locus YNL128W, strain TEP1, stronger effect = lower value 0.939 | S. cerevisiae deletion strains, locus YNL153C, strain GIM3, stronger effect = lower value 0.975 | S. cerevisiae deletion strains, locus YNL233W, strain BNI4, stronger effect = lower value 0.99 | S. cerevisiae deletion strains, locus YNL250W, strain rad50, stronger effect = lower value 0.988 | S. cerevisiae deletion strains, locus YNL271C, strain bni1, stronger effect = lower value 1.01 | S. cerevisiae deletion strains, locus YNL298W, strain CLA4, stronger effect = lower value 1.01 | S. cerevisiae deletion strains, locus YNL307C, strain MCK1, stronger effect = lower value 1.02 | S. cerevisiae deletion strains, locus YNL322C, strain KRE1, stronger effect = lower value 0.982 | S. cerevisiae deletion strains, locus YNR052C, strain pop2, stronger effect = lower value 1.01 | S. cerevisiae deletion strains, locus YOL006C, strain TOP1, stronger effect = lower value 0.983 | S. cerevisiae deletion strains, locus YOL012C, strain htz1 1.85 | S. cerevisiae deletion strains, locus YOL147C, strain pex11, stronger effect = lower value 1.01 | S. cerevisiae deletion strains, locus YOR061W, strain CKA2, stronger effect = lower value 0.963 | S. cerevisiae deletion strains, locus YOR069W, strain VPS5, stronger effect = lower value 1 | S. cerevisiae deletion strains, locus YOR136W, strain idh2, stronger effect = lower value 1.01 | S. cerevisiae deletion strains, locus YOR144C, strain elg1, stronger effect = lower value 1.01 | S. cerevisiae deletion strains, locus YOR184W, strain ser1, stronger effect = lower value 1.02 | S. cerevisiae deletion strains, locus YOR316C, strain cot1, stronger effect = lower value 1 | S. cerevisiae deletion strains, locus YPL055C, strain LGE1, stronger effect = lower value 0.938 | S. cerevisiae deletion strains, locus YPL241C, strain CIN2, stronger effect = lower value 0.997 | S. cerevisiae deletion strains, locus YPR119W, strain clb2, stronger effect = lower value 1.01 | S. cerevisiae deletion strains, locus YPR141C, strain kar3, stronger effect = lower value 0.998 | S. cerevisiae deletion strains, locus YPR163C, strain tif3, stronger effect = lower value 1.01 | S. cerevisiae deletion strains, locus YPR167C, strain met16, stronger effect = lower value 0.996 | S. cerevisiae deletion strains, strain wtn01, stronger effect = lower value 0.995 | S. cerevisiae strains, strain wild type, stronger effect = lower value 0.99
